Experimental findings from PubChem BioAssay (Tox21) are described below.

Records with an inconclusive call do not appear. Unmarked numbers belong to inactive results. Calls of active or inactive are those of the source. Unless noted, the call rests on the fitted dose curve; in most records, active means well fitted curve in the direction sought with a large enough effect in the repeat runs; inconclusive means weak or mixed curves; inactive means no such curve, though single readings can be large; an effect the other way counts as inactive or inconclusive.

A short description of test [1]: qHTS assay to identify small molecule antagonists of the estrogen related receptor (ERR) signaling pathway from Tox21 library - cell viability counter screen (AID 1224834). Further: nearly all actives have a fitted effect of over 30% in size. Further: potency means the concentration at half of the fitted maximal effect. In a few lines: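 Multiplexed viability counter screen in ERR cells: 17.5 h compound exposure at 37 C, CellTiter-Fluor added, 30 min at 37 C/5% CO2, fluorescence read.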
The target in test [2] is Luciferin 4-monooxygenase (Photinus pyralis) (UniProt P08659). The test can be described thus: qHTS assay to identify small molecule inhibitors of firefly luciferase (AID 1224835). Further: nearly all actives have a fitted effect of over 25% in size. Further: potency means the concentration at half of the fitted maximal effect. In a few lines: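 Inhibition of purified Photinus luciferase is measured by luminescence. Substrate levels (D-luciferin, ATP) sit at their KM values. Each compound is tested in a concentration series.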
Luciferin 4-monooxygenase (Photinus pyralis), sequence (P08659 whole entry, looked up): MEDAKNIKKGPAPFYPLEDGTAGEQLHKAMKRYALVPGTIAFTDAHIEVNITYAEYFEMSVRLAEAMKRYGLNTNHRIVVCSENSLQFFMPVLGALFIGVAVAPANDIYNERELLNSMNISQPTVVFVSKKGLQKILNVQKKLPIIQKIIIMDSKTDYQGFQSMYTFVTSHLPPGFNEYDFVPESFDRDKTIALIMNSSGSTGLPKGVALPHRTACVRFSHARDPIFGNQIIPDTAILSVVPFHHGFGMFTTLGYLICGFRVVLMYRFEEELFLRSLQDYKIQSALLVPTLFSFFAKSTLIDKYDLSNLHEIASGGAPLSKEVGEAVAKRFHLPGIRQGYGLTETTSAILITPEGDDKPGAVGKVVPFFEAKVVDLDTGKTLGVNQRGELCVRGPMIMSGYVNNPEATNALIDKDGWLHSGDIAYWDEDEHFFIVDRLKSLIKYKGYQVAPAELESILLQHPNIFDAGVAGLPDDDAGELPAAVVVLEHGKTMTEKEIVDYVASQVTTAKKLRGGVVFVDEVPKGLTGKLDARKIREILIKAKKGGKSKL
In general terms: qHTS replaces the single test concentration by a dilution series.

A short description of test [3]: qHTS assay to identify small molecule agonists of the constitutive androstane receptor (CAR) signaling pathway - cell viability counter screen (AID 1224836). Further: series mostly up to about 92 µM; nearly all actives have a fitted effect of over 45% in size. The method, boiled down:
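Viability read-out: CellTiter-Fluor fluorescence after 23 h compound exposure at 37 C/5% CO2 in double-stable HepG2-CYP2B6-hCAR cells, with PK11195 present at 0.75 uM final; compounds tested in 15-point titration.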

A short description of test [4]: qHTS assay to identify small molecule antagonists of the constitutive androstane receptor (CAR) signaling pathway - cell viability counter screen (AID 1224837). Further: series mostly up to about 92 µM; nearly all actives have a fitted effect of over 45% in size. In a few lines: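 Read-out: CellTiter-Fluor fluorescence after 23 hr at 37 C/5% CO2. Cells: HepG2 double-stable for hCAR and CYP2B6-2.2kb. Compounds tested at 15 concentrations in the presence of CITCO, final concentration 50 nM.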

Test [5] can be described thus: qHTS assay to identify small molecule antagonists of the estrogen related receptor signaling pathway with the pleiotropic PPARgamma coactivator (PGC) from Tox21 10K library - cell viability counter screen (AID 1224840; active means well fitted cell-killing curve with a large enough effect in the repeat runs, not every such curve was filed as active; further: nearly all actives have a fitted effect of over 40% in size). The method, boiled down: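 Fluorescence read-out of CellTiter-Fluor viability reagent, added after cells had been exposed to compound in DMSO for 17.5 h at 37 C; 30 min development at 37 C/5% CO2. Cells: PGC/ERR line, 2,000/well.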

The target of test [6] is Thyrotropin receptor (Homo sapiens) (UniProt P16473). The test can be described thus: qHTS assay to identify small molecule agonists of the thyroid stimulating hormone receptor (TSHR) signaling pathway (AID 1224843; calls by dose curve; further: nearly all actives have a fitted effect of over 45% in size; further: potency means the concentration at half of the fitted maximal effect). The method, boiled down: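 A cell-based cAMP HTRF format was run in TSHR-transfected HEK293 cells, 800 per well. Treatment: 30 min, room temperature. Detection: 1 h with labelled cAMP and anti-cAMP cryptate. Concentration-response over 15 points, three replicates.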
Thyrotropin receptor (Homo sapiens), sequence (P16473 whole entry, looked up): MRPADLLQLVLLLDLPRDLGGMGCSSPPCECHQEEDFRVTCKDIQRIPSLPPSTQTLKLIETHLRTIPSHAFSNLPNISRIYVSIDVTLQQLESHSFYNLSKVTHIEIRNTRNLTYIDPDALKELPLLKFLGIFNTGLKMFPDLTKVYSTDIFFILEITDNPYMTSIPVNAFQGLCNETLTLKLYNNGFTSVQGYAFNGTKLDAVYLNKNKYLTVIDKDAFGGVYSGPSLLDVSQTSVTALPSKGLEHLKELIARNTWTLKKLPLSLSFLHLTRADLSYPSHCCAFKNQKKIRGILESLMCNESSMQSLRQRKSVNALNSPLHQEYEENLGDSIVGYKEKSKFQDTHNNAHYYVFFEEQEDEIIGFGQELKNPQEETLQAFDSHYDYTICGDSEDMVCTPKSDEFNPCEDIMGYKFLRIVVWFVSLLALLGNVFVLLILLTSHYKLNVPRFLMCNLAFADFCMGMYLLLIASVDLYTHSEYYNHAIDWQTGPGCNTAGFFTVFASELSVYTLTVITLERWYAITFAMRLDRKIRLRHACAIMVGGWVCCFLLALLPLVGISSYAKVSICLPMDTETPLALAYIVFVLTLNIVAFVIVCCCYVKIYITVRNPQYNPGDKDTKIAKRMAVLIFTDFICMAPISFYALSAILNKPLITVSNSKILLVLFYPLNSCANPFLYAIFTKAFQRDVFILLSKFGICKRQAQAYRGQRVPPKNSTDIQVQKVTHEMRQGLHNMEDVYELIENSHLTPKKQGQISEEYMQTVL

The target of test [7] is Nuclear receptor subfamily 1 group I member 3 (Homo sapiens) (UniProt Q14994). The test can be described thus: qHTS assay to identify small molecule antagonists of the constitutive androstane receptor (CAR) signaling pathway (AID 1224838).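 Further: HepG2 cells stably expressing hCAR with CYP2B6 luciferase reporter stimulated by CITCO; nearly all actives have a fitted effect of over 40% in size.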 Further: potency means the concentration at half of the fitted maximal effect. The method, boiled down:
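Read-out: ONE-Glo luciferase luminescence after 30 min at room temperature. HepG2-CYP2B6-hCAR double-stable cells, compounds in 15-point titration plus 50 nM CITCO final, 24 h at 37 C/5% CO2.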

Test [8] has the same target. Put plainly: qHTS assay to identify small molecule agonists of the constitutive androstane receptor (CAR) signaling pathway (AID 1224839). Further: nearly all actives have a fitted effect of over 15% in size. Further: potency means the concentration at half of the fitted maximal effect.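 On activation: HepG2 cells stably carrying human CAR and a CYP2B6 luciferase reporter; series mostly up to about 92 µM.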 In a few lines:
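Luminescence read-out (ONE-Glo, 30 min, room temperature) from double-stable HepG2-CYP2B6-hCAR cells exposed 24 h to 15-point compound series in presence of 0.75 uM PK11195 final.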

Test [9] in a line: qHTS assay to identify small molecule antagonists of the estrogen related receptor signaling pathway with the pleiotropic PPARgamma coactivator (PGC) from Tox21 10K library (AID 1224841; call rule not given here; further: actives are mostly falling curves and most rising ones were filed inactive; nearly all actives have a fitted effect of over 50% in size; further: potency means the concentration at half of the fitted maximal effect). The method, boiled down:
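Luminescence read-out (One-Glo luciferase reagent, 30 min at room temperature) from PGC/ERR cells exposed to DMSO-dissolved test compounds for 18 h at 37 C; cells, 2,000 per well, had been preincubated 6 h before compound transfer.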

Test [10] is described as follows: qHTS assay to identify small molecule agonists of the estrogen related receptor signaling pathway with the pleiotropic PPARgamma coactivator (PGC) from Tox21 10K library (AID 1224842). Further: nearly all actives have a fitted effect of over 15% in size. Further: potency means the concentration at half of the fitted maximal effect. The method, boiled down: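 Luminescence from One-Glo (30 min, room temperature) measured after PGC/ERR cells had 18 h at 37 C with pinned compound (23 nL in DMSO). Cells had been seeded at 2,000 per well and pre-incubated 6 h.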
On the % scale 0 is the no-effect control and ±100 the full control effect.

Nuclear receptor subfamily 1 group I member 3 (Homo sapiens), sequence (Q14994 whole entry, looked up): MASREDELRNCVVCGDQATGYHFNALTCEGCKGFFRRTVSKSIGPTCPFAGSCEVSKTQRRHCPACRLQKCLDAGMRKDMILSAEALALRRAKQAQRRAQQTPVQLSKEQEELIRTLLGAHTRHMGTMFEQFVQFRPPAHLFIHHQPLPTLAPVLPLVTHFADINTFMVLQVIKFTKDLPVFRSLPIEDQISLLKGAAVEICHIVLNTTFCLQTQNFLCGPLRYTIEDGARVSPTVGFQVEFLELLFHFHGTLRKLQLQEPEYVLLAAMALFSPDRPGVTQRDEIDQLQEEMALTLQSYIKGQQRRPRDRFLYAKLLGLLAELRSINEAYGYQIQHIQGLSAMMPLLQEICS

For the molecule `NNC(=O)CP(=O)(c1ccccc1)c1ccccc1`, the Potency result in test [1], in test [2], in [3], in test [4], in test [5] and in [6] was “inactive” throughout.
For the molecule `CCOC(=O)OC(C)OC(=O)[C@@H]1N2C(=O)[C@@H](NC(=O)[C@H](N)c3ccccc3)[C@H]2SC1(C)C` (some centres undefined), the Potency result in test [1], in test [2], in test [3], in test [7], in test [8] and in [5] was “inactive” in each case. In addition, the Potency entry in test [6] was “inactive”.
In the case of `CCOc1ccccc1O[C@H](c1ccccc1)[C@H]1CNCCO1`, the Potency entry in test [1], in [2], in test [3], in test [4], in test [5] and in [6] was “inactive” each time.
As for `OC(CCN1CCCC1)(c1ccccc1)C1CCCCC1` (centres undefined), the Potency result in test [1], in test [2], in [3], in test [4], in test [5] and in test [6] was “inactive” in each case.
Regarding `CC1(C)S[C@@H]2[C@H](NC(=O)C(c3ccccc3)S(=O)(=O)O)C(=O)N2[C@H]1C(=O)O` (some centres undefined), the Potency result in [1], in test [2], in test [3], in test [4], in [5] and in test [6] was “inactive” throughout.
Regarding `O=C(OC(=O)c1ccccc1)c1ccccc1`, the Potency entry in test [1], in test [2], in [3], in [4], in test [5] and in test [6] was “inactive” throughout.
As to `O[C@@H]1CO[C@H]2[C@@H]1OC[C@@H]2O`, the Potency entry in test [1], in [2], in [3], in [4], in [5] and in test [6] was “inactive” throughout.
As to `CCn1cc(C(=O)O)c(=O)c2cc(F)c(N3CCNCC3)cc21`, the Potency result in test [1], in [2], in test [3], in [4], in test [5] and in test [6] was “inactive” each time.
Turning to `C=CC(=O)[O-].C=CC(=O)[O-].[Zn+2]`, the Potency entry in test [1], in [3], in test [7], in test [8] and in test [5] was “inactive” each time. Moreover, the Potency in test [2] was 2.19 µM (active).
As for `Cc1ccc(CO)cc1`, the Potency entry in test [1], in [2], in test [3], in [7], in test [8] and in test [5] was “inactive” in each case. In test [6], the Potency entry is “inactive”.
For `CNC(=O)c1cnn(-c2nc(N)c3ncn([C@@H]4O[C@H](CO)[C@@H](O)[C@H]4O)c3n2)c1`, the Potency entry in test [1], in test [2], in test [3], in test [7], in [8] and in test [5] was “inactive” in each case. Besides, the Potency result in test [6] was “inactive”.
On to `CC1(C)[C@@H](OC(=O)CCC(=O)O)CC[C@]2(C)[C@H]3C(=O)C=C4[C@@H]5C[C@@](C)(C(=O)O)CC[C@]5(C)CC[C@@]4(C)[C@]3(C)CC[C@@H]12`, for which the Potency result in [1], in test [2], in test [3], in test [7], in [8] and in test [5] was “inactive” each time. The Potency entry in test [9], in test [10] and in test [6] was “inactive” each time.
On to `COc1ncnc(NS(=O)(=O)c2ccc(N)cc2)c1OC`, for which the Potency result in test [1], in test [2], in test [3], in test [7], in test [8] and in [5] was “inactive” each time. The Potency result in test [9] and in test [10] was “inactive” each time.
Consider `CC(C)=CCC/C(C)=C/CC/C(C)=C/CCC(=O)OC/C=C(\C)CCC=C(C)C`, for which the Potency entry in [1], in test [2], in test [3], in [7], in [8] and in test [5] was “inactive” each time. The Potency result in test [9], in test [10] and in test [6] was “inactive” in each case.
On to `CN1C(=O)OC(C)(C)C1=O`, for which the Potency result in test [1], in test [2], in [3], in test [7], in test [8] and in [5] was “inactive” throughout. Further, the Potency entry in [9] and in [10] was “inactive” each time.
In the case of `C=C(C)CCCC(C)CCO` (centres undefined), the Potency entry in [1], in test [2], in test [3], in test [4], in test [5] and in test [6] was “inactive” throughout.
With `C[C@H]1c2cccc(O)c2C(O)=C2C(=O)[C@]3(O)C(O)=C(C(N)=O)C(=O)[C@@H](N(C)C)[C@@H]3[C@@H](O)[C@@H]21`, the Potency entry in [1], in test [2], in test [7], in [8], in test [5] and in [10] was “inactive” each time.
Turning to `Cc1ccc(Cl)c(Nc2ccccc2C(=O)O)c1Cl`, the Potency result in [1], in test [2], in test [3], in test [5] and in test [6] was “inactive” throughout.
In the case of `Cc1cc(=O)c2c(O)c3c(O)cc(=O)c4c3c3c(cc(O)c1c23)C(C)(C)C=4O`, the Potency in [1] was 1.46 µM (active); in [7], 2.59 µM (active). Moreover, the Potency result in [2] was “inactive”. Besides, the activation is -14.4% [at 19 µM] in test [8] and 13.3% [at 19 µM] in test [6].
As for `CC(C)=CCC/C(C)=C/CC/C(C)=C/C(=O)OCC(=O)[C@@]1(O)CC[C@H]2[C@@H]3CCC4=CC(=O)C=C[C@]4(C)[C@H]3[C@@H](O)C[C@@]21C`, the Potency in [1] was 29.8 µM (active); in [9], 16.8 µM (active). Further, the Potency result in test [2], in test [3], in test [7], in [5], in test [10] and in [6] was “inactive” in each case.
As to `CCCC(C(=O)OCCN(CC)CC)(c1ccccc1)c1ccccc1`, the Potency in [1] is 29.8 µM (active); in test [8], 11.9 µM (active). Further, the Potency result in test [2], in [3], in test [7] and in test [10] was “inactive” in each case.
As to `CN1C(=O)c2ccccc2C1=O`, the Potency entry in test [1], in test [2], in [4], in test [7], in [8] and in test [5] was “inactive” throughout. Moreover, the Potency entry in [9], in test [10] and in [6] was “inactive” throughout.
On to `Nc1ncnc2c1ncn2[C@H]1CC[C@@H](CO)O1`, for which the Potency result in test [1], in [2], in test [3], in [7], in [8] and in test [5] was “inactive” in each case. The Potency result in [6] is “inactive”.
On to `COc1cc(Nc2c(C#N)cnc3cc(OCCCN4CCN(C)CC4)c(OC)cc23)c(Cl)cc1Cl`, for which the Potency in test [1] is 9.44 µM (active). Moreover, the Potency result in [2], in [3] and in [5] was “inactive” throughout.
In the case of `C[C@@H](CN(C)C)CN1c2ccccc2Sc2ccccc21`, the Potency in test [1] was 26.6 µM (active). The Potency entry in test [2], in test [7], in test [5], in test [9] and in test [10] was “inactive” throughout.
Turning to `CCCCCCCCCI`, the Potency result in test [1], in [3], in test [4], in test [7], in test [8] and in test [5] was “inactive” throughout. For the same molecule, in [9], the Potency entry was “inactive”. Besides, the Potency in test [10] is 8.79 µM (active); in test [6] it was 24.8 µM (active).
